Where “and” joins values, the source holds several entries; their conditions need not be identical. Identical values can stand only once. Hit rate of the full screen: of about 5,500 compounds, about 2,000 (36%) were called active. Another 18% or so got no clear call; they are omitted. Cut-off read from the data, not from the text of the source: active = normalized growth mostly below about 0.91 (no sharp cut-off); inconclusive = no clear call, values can overlap the other calls; inactive = mostly above about 0.92. Some of the results follow.
Test: chemical genetic growth profiling, strain panel (AID 1159580);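 note: tested at 20 µM; growth read once vehicle control cultures reached saturation at 30 °C; 1 = growth at the plate median or of vehicle wells; lower values mean less growth of the strain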
Conditions: S. cerevisiae deletion strains, growth OD

Measured: normalized growth

CC(C)=CCc1c(O)cc2occ(-c3ccc4c(c3)OCO4)c(=O)c2c1O
0.984 (inactive) and 0.838 (active): locus YJL095W, strain BCK1, stronger effect = lower value
active: locus YAL026C, strain drs2, stronger effect = lower value 0.865 | locus YBL061C, strain skt5, stronger effect = lower value 0.864 | locus YBR009C, strain hhf1, stronger effect = lower value 0.819 | locus YBR023C, strain chs3, stronger effect = lower value 0.855 | locus YCL016C, strain dcc1, stronger effect = lower value 0.872 | locus YCL061C, strain MRC1, stronger effect = lower value 0.909 | locus YCL069W, strain vba3, stronger effect = lower value 0.888 | locus YDR297W, strain sur2, stronger effect = lower value 0.911 | locus YDR335W, strain msn5, stronger effect = lower value 0.917 | locus YDR392W, strain spt3, stronger effect = lower value 0.67 | locus YER015W, strain faa2, stronger effect = lower value 0.876 | locus YGL253W, strain hxk2, stronger effect = lower value 0.814 | locus YHR013C, strain ard1, stronger effect = lower value 1.17 [resistant] | locus YHR027C, strain rpn1, stronger effect = lower value 0.805 | locus YHR079C, strain IRE1, stronger effect = lower value 0.8 | locus YHR142W, strain chs7, stronger effect = lower value 0.74 | locus YJL166W, strain qcr8, stronger effect = lower value 0.862
1.01 (inactive) and 0.843 (active): locus YHR030C, strain SLT2, stronger effect = lower value
inactive: locus YAL013W, strain DEP1, stronger effect = lower value 1.01 | locus YAL021C, strain ccr4, stronger effect = lower value 1.05 | locus YAL030W, strain snc1, stronger effect = lower value 0.996 | locus YBR021W, strain FUR4, stronger effect = lower value 0.991 | locus YBR171W, strain sec66, stronger effect = lower value 0.981 | locus YBR229C, strain ROT2, stronger effect = lower value 1.02 | locus YBR231C, strain swc5, stronger effect = lower value 0.929 | locus YBR279W, strain paf1, stronger effect = lower value 0.993 | locus YCL011C, strain gbp2, stronger effect = lower value 0.909 | locus YCL029C, strain bik1, stronger effect = lower value 1.03 | locus YCR088W, strain abp1, stronger effect = lower value 0.998 | locus YDL005C, strain med2, stronger effect = lower value 0.993 | locus YDL035C, strain GPR1, stronger effect = lower value 1.01 | locus YDL040C, strain nat1, stronger effect = lower value 1 | locus YDL074C, strain BRE1, stronger effect = lower value 1.03 | locus YDL101C, strain DUN1, stronger effect = lower value 1.01 | locus YDL134C, strain PPH21, stronger effect = lower value 1.01 | locus YDL185W, strain tfp1, stronger effect = lower value 1.03 | locus YDL192W, strain arf1, stronger effect = lower value 1.03 | locus YDR001C, strain nth1, stronger effect = lower value 1.01 | locus YDR069C, strain doa4, stronger effect = lower value 0.957 | locus YDR101C, strain arx1, stronger effect = lower value 1.01 | locus YDR137W, strain rgp1, stronger effect = lower value 0.897 | locus YDR150W, strain NUM1, stronger effect = lower value 1 | locus YDR159W, strain sac3, stronger effect = lower value 0.888 | locus YDR162C, strain NBP2, stronger effect = lower value 1.01 | locus YDR195W, strain ref2 0.937 | locus YDR318W, strain mcm21, stronger effect = lower value 1.02 | locus YDR334W, strain swr1, stronger effect = lower value 0.967 | locus YDR388W, stronger effect = lower value 1.02 | locus YDR502C, strain sam2, stronger effect = lower value 1.01 | locus YEL003W, strain gim4, stronger effect = lower value 0.932 | locus YEL037C, strain rad23, stronger effect = lower value 0.994 | locus YEL061C, strain CIN8 (second series), stronger effect = lower value 0.997 | locus YEL061C, strain CIN8, stronger effect = lower value 1.01 | locus YER016W, strain bim1, stronger effect = lower value 0.997 | locus YER110C, stronger effect = lower value 1.05 | locus YER111C, strain swi4, stronger effect = lower value 1.02 | locus YER155C, strain BEM2 (second series), stronger effect = lower value 0.911 | locus YER155C, strain BEM2, stronger effect = lower value 1.01 | locus YER167W, strain BCK2, stronger effect = lower value 1.02 | locus YFR010W, strain ubp6, stronger effect = lower value 0.92 | locus YGL078C, strain dbp3, stronger effect = lower value 1.03 | locus YGL086W, strain mad1, stronger effect = lower value 1.05 | locus YGL167C, strain pmr1, stronger effect = lower value 1 | locus YGL173C, strain kem1, stronger effect = lower value 0.921 | locus YGL227W, strain vid30, stronger effect = lower value 0.972 | locus YGL240W, strain doc1, stronger effect = lower value 0.944 | locus YGL248W, strain PDE1, stronger effect = lower value 1.02 | locus YGR078C, strain PAC10, stronger effect = lower value 0.997 | locus YGR135W, strain pre9, stronger effect = lower value 0.993 | locus YGR229C, strain SMI1, stronger effect = lower value 0.983 | locus YGR252W, strain gcn5, stronger effect = lower value 1.03 | locus YHR079C, strain IRE1 (second series), stronger effect = lower value 1.03 | locus YHR094C, strain hxt1, stronger effect = lower value 1.03 | locus YHR129C, strain ARP1, stronger effect = lower value 1.01 | locus YHR200W, strain rpn10, stronger effect = lower value 1.02 | locus YIL066C, strain RNR3, stronger effect = lower value 1.01 | locus YIL073C, strain SPO22, stronger effect = lower value 1.05 | locus YIL125W, strain kgd1, stronger effect = lower value 1.03 | locus YIR030C, strain dcg1, stronger effect = lower value 1.02 | locus YJL092W, strain hpr5, stronger effect = lower value 0.962 | locus YJL095W, strain BCK1 (second series), stronger effect = lower value 0.946 | locus YJL115W, strain asf1, stronger effect = lower value 1.01 | locus YJL129C, strain trk1, stronger effect = lower value 0.923 | locus YJL134W, strain LCB3, stronger effect = lower value 1.01 | locus YJL154C, strain vps35, stronger effect = lower value 1 | locus YJL164C, strain tpk1, stronger effect = lower value 0.943 | locus YJL168C, strain set2, stronger effect = lower value 1.02 | locus YJL187C, strain SWE1 (second series), stronger effect = lower value 1.01 | locus YJL187C, strain SWE1, stronger effect = lower value 1 | locus YJR043C, strain POL32, stronger effect = lower value 0.994

From PubChem BioAssay AID1159580 (chemical genetic matrix, 2015)
